In PubChem BioAssay (NCI):
Compounds without any hit were thinned out: in the full panel of roughly 79,000, 15% have a hit. A number with no mark means an inactive call. Active and inactive are the calls of the source. Cut-off read from the data, not from the text of the source: active = growth inhibition above about 70%; inactive = the rest.

Tests used:
[1] = NCI Yeast Anticancer Drug Screen. Data for the rad50 strain (AID 155);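 note: 0% = growth of vehicle-only cultures of the same strain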; details: S. cerevisiae rad50 strain growth inhibition, hits give high values
In short: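 Compounds were tested on a yeast strain with an engineered DNA damage repair alteration; the reported value is growth inhibition normalised to vehicle treatment.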

[2] = NCI Yeast Anticancer Drug Screen. Data for the mec2-1 strain (AID 157); details: S. cerevisiae mec2-1 strain, hits give high values
In short: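 Using mec2-1 yeast: add compound, measure growth, express inhibition versus vehicle-treated cultures.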

[3] = NCI Yeast Anticancer Drug Screen. Data for the sgs1 mgt1 strain (AID 161);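 note: 0% = growth of cultures given vehicle only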; details: S. cerevisiae sgs1 mgt1 strain, hits give high values
In short: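 Growth of a repair-deficient yeast mutant was monitored after compound treatment and expressed as inhibition relative to vehicle-treated cultures.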

[4] = NCI Yeast Anticancer Drug Screen. Data for the cln2 rad14 strain (AID 165);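 note: 0% = growth equal to vehicle treated cultures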; details: S. cerevisiae cln2 rad14 strain, hits give high values
In short: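 Yeast strain cln2 rad14, bearing defects in cell cycle control and DNA repair, serves as the test system; values reflect growth inhibition compared with vehicle.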

[5] = NCI Yeast Anticancer Drug Screen. Data for the mlh1 rad18 strain (AID 175); details: S. cerevisiae mlh1 rad18 strain growth inhibition, hits give high values
In short: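 Steps: expose repair-defective yeast to compound; measure growth; express inhibition against vehicle-treated controls.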

[6] = NCI Yeast Anticancer Drug Screen. Data for the bub3 strain (AID 167); details: S. cerevisiae bub3 mutant strain, hits give high values
In short: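 Growth of a checkpoint-deficient yeast mutant is measured after compound exposure. Values represent inhibition relative to vehicle.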

[7] = at 5.0 µM (retest, dose inferred, filed as 0.5)
[8] = at 50.0 µM (retest, dose inferred, filed as 5.0)

Row | SMILES | growth inhibition [1, 7] [%] | growth inhibition [1, 8] | growth inhibition ([1]; at 50.0 µM) | growth inhibition [2, 7] [%] | growth inhibition [2, 8] | growth inhibition ([2]; at 50.0 µM) | growth inhibition [3, 7] [%] | growth inhibition [3, 8] | growth inhibition ([3]; at 50.0 µM) | growth inhibition [4, 7] [%] | growth inhibition [4, 8] | growth inhibition ([4]; at 50.0 µM) | growth inhibition [5, 7] [%] | growth inhibition [5, 8] | growth inhibition ([5]; at 50.0 µM) | growth inhibition [6, 7] [%] | growth inhibition [6, 8] | growth inhibition ([6]; at 50.0 µM)
1 | Cc1cc(SC#N)cc(C)c1O | 6 | 65% | 82% (active) | -3 | 47% | 63.1% | -1 | 45% | 74% (active) | 32 | 69% | 49% | -5 | 81% (active) | 83.5% (active) |  |  | 
2 | O=C(O)c1ccc(/C=C2\COc3ccccc3C2=O)cc1 | 5 | 85% (active) | 62.6% | 14 | 92% (active) | 67% | 13 | 96% (active) | 83.1% (active) |  |  |  | 4 | 91% (active) | 84.5% (active) | 24 | 94% (active) | 68.2%
3 | CC(=O)C(=Cc1ccc(C=C(C(C)=O)C(C)=O)cc1)C(C)=O | -1 | 30% | 45% | 5 | 40% | 58.5% |  |  |  | 11 | 8% | 46.4% | 22 | 91% (active) | 94.7% (active) | -5 | 30% | 4.7%
4 | CC(=O)OC1C(C)OC(OC(=O)C2CCC3C(C2)OC2(CC(OC(=O)/C=C/c4ccccc4)C(C)CO2)C32CO2)C(OC2OC(C)C(O)C(OC(C)=O)C2O)C1O (stereo not given) | 34 | 97% (active) | 87.9% (active) | 36 | 99% (active) | 92% (active) |  |  |  | 45 | 96% (active) | 88.1% (active) | 31 | 97% (active) | 85.2% (active) | 31 | 99% (active) | 90.2% (active)
5 | COc1ccc(/C=C(\C#N)c2ccccc2)cc1OC | 0 | 55% | 86.6% (active) | -18 | 29% | 87.3% (active) |  |  |  | 30 | 34% | 54.5% | -6 | 64% | 90.2% (active) | 5 | 66% | 84.4% (active)
